Source: PubChem BioAssay AID623943 (Vanderbilt Specialized Chemistry Center, 2012)
The source made the active and inactive calls.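 Rule for the calls: active = response changes with concentration, giving a dose-dependent curve as judged by the depositor; inactive = the rest, with no dose-dependent response.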

What follows are compounds tested against Muscarinic acetylcholine receptor M3 (Rattus norvegicus) (UniProt P08483) (assay: off-target potentiation of rat M3 ACh response – CHO-K1 cells, calcium fluorescence, ACh EC20, selectivity assay for M4 PAM optimization project, SAR follow-up (AID 623943)). Conditions: CHO-K1 rM3, calcium fluorescence, PAM mode with ACh EC20; series mostly up to 30 µM; % ACh max response: at the top concentration.

outcome, inactive:
Cc1nc2sc(C(=O)NCc3ccccc3)c(N)c2c(C)c1Cl, Cc1nc2sc(C(=O)NCc3ccc4c(c3)OCO4)c(N)c2c(C)c1Cl, Cc1nc2sc(C(=O)NCc3cccnc3)c(N)c2c(C)c1Cl, Cc1nc2sc(C(=O)NCc3ccncc3)c(N)c2c(C)c1Cl

% ACh max response, inactive:
Cc1nc2sc(C(=O)NCCc3ccncc3)c(N)c2c(C)c1Cl 19.2, COc1ccc(C)c2sc(NC(=O)c3ccncc3)nc12 18.2, Cc1nc2sc(C(=O)NCc3cccc(F)c3F)c(N)c2c(C)c1Cl 15.9, Cc1nc2sc(C(=O)NC3CC3)c(N)c2c(C)c1Cl 19.5, Cc1nc2sc(C(=O)NCc3nccs3)c(N)c2c(C)c1Cl 20.6, Cc1nc2sc(C(=O)NCc3ccncn3)c(N)c2c(C)c1Cl 17.7
